Assay in all cases: PBM binding z-score (relative to random genomic background probes); higher = stronger binding; sequences stand for … in GC…GCGATTGACAGCGTAGAATGAAGG
Assay [1] relates to FXR:RXRa (NR concentration 270 nM, RXRa partner concentration 90 nM). In a few lines:
(§1)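 Ligand-free nuclear receptor dimers were applied to custom Agilent 4×180K protein-binding microarrays whose double-stranded probes carried direct-repeat seeds, single-nucleotide variants, half-site ablations and random human genomic background sequences in 34-nt variable regions. Incubation lasted 1 h. Binding z-scores were computed against the random background probes from regression-normalized fluorescence.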

Assay [2] has as its system LXRa:RXRa (NR concentration 270 nM, RXRa partner concentration 90 nM). In a few lines: as §1
Assay [3] has as its system LXRa homodimer (NR concentration 270 nM). In outline: as §1
The subject of assay [4] is LXRb:RXRa (NR concentration 270 nM, RXRa partner concentration 90 nM). In outline: as §1
The test system of assay [5] is LXRb homodimer (NR concentration 270 nM). In a few lines: as §1
Assay [6] deals with PPARa:RXRa (NR concentration 270 nM, RXRa partner concentration 90 nM). In a few lines:
as §1

Assay [7] relates to PPARg:RXRa (NR concentration 180 nM, RXRa partner concentration 90 nM). In a few lines:
as §1

In assay [8] the test system is PPARg:RXRa 270nM:90nM, anti-RXR (NR concentration 270 nM, RXRa partner concentration 90 nM). In outline: as §1
Assay [9] deals with PPARg:RXRa 30nM:10nM, anti-RXR (NR concentration 30 nM, RXRa partner concentration 10 nM). In outline:
as §1

The test system of assay [10] is PPARg:RXRa 90nM:30nM, anti-RXR (NR concentration 90 nM, RXRa partner concentration 30 nM). In outline: as §1
For assay [11], the system named is PPARg:RXRa DBDmut IVT, anti-RXR (DBD mutation: RXRa K156A/R161A, NR concentration 270 nM, RXRa partner concentration 90 nM). In a few lines:
as §1

Assay [12] has as its system PPARg:RXRa IVT, anti-PPARg (NR concentration 270 nM, RXRa partner concentration 90 nM). In outline: as §1
The subject of assay [13] is PPARg DBDmut:RXRa IVT, anti-PPARg (DBD mutation: PPARg1 K132A/R137A, NR concentration 270 nM, RXRa partner concentration 90 nM). In a few lines:
as §1

For assay [14], the system named is PPARg DBDmut IVT, anti-PPARg (DBD mutation: PPARg1 K132A/R137A, NR concentration 270 nM). In outline: as §1
The test system of assay [15] is PPARg homodimer (NR concentration 180 nM). In a few lines:
as §1

Assay [16] deals with PXR:RXRa (NR concentration 270 nM, RXRa partner concentration 90 nM). In outline:
as §1

The test system of assay [17] is PXR homodimer (NR concentration 270 nM). In outline:
as §1

The subject of assay [18] is RARa:RXR (NR concentration 270 nM, RXRa partner concentration 90 nM). In a few lines: as §1
The subject of assay [19] is RARa homodimer (NR concentration 270 nM). In a few lines:
as §1

The test system of assay [20] is RARb:RXRa (NR concentration 270 nM, RXRa partner concentration 90 nM). In a few lines:
as §1

Regarding ACTTACGGGTCAACGAGTTTATAGCACGCGTATA, the PBM binding z-score in assay [1] came to 6.09; in assay [2] it was 4.46; in assay [3] it was 1.02; in [4] it was 4.03; in [5] it was 0.714; in [6], 5.4. Moreover, the PBM binding z-score in assay [7] came to 5.37; in assay [8] it was 5.02; in [9], 2.4; in assay [10], 4.12; in [11] it was 3.67; in assay [12], 3.98. In addition, the PBM binding z-score in assay [13] was determined as 1.94; in assay [14], 1.27; in assay [15], 1.4; in assay [16] it was 5.9; in assay [17], 9.25; in assay [18] it was 4.24. Besides, the figures for the PBM binding z-score in [19] and in assay [20] were 0.513 and 4.14, respectively.

Take AATACAGGATCATCGTAGGCCAGAGTACGCACAG: the PBM binding z-score is -0.0228 in [1]; 0.0727 in [2]; 0.0212 in [3]; 0.0447 in assay [4]; 0.414 in [5]; -0.0183 in [6]. Moreover, the PBM binding z-score in assay [7] is 0.976; in assay [8] it was 0.159; in [9] it was 0.238; in assay [10], 0.209; in [11], -0.0409; in assay [12], 0.414. Moreover, the PBM binding z-score in [13] was 0.728; in [14], 0.381; in [15] it was 0.342; in assay [16], 0.111; in assay [17] it was 0.257; in [18], 0.723. The PBM binding z-score in [19] was 0.87; in [20], 0.16.

On to TATACATGGTCAAAGGCCAGAGTACGAATGTCGA, for which the PBM binding z-score in assay [1] was 0.397; in [2], 0.672; in assay [3] it was 0.238; in assay [4] it was 0.37; in assay [5] it was 0.623; in assay [6], 1.64. The PBM binding z-score was 3.14 in assay [7]; 4.34 in assay [8]; 2.32 in [9]; 4.31 in assay [10]; -0.282 in assay [11]; 1.86 in assay [12]. Besides, the PBM binding z-score in assay [13] was determined as 1.66; in [14], 0.812; in [15], 0.786; in [16] it was 0.255; in assay [17], 0.252; in [18], 0.943. Moreover, the PBM binding z-score was 0.241 in [19] and 1.6 in assay [20].

With CCTTACTGGTCACTCCAGGTTATAGCATCGGAGT, the PBM binding z-score was determined as 0.959 in assay [1]; 4.64 in assay [2]; 1.95 in assay [3]; 1.39 in [4]; 0.798 in [5]; 0.503 in assay [6]. The PBM binding z-score in assay [7] amounted to 0.265; in [8] it was 0.0704; in assay [9], 0.0345; in assay [10], 0.0913; in assay [11] it was 0.949; in assay [12], 1.07. For the same sequence, the PBM binding z-score in [13] was found to be 0.287; in assay [14], 0.23; in [15], 0.774; in assay [16] it was 0.989; in [17] it was 0.586; in [18], 0.883. For the same sequence, the PBM binding z-score is 1.05 in [19] and 1.53 in [20].

Turning to TCTATTAGTTGAGGGGCAACCGACGAGTCCGTTT, the PBM binding z-score in [1] was 0.999; in assay [2] it was 0.876; in [3] it was 0.028; in assay [4], 1.41; in assay [5], 0.923; in assay [6], 1.18. Also, the PBM binding z-score in assay [7] is 0.143; in assay [8], 1.75; in assay [9], 3.58; in [10], 2.71; in assay [11], 2.72; in [12], 0.341. Also, the PBM binding z-score amounted to 0.599 in [13]; 1.29 in assay [14]; 1.09 in [15]; 0.857 in assay [16]; 0.479 in assay [17]; 0.515 in [18]. Besides, the PBM binding z-score in assay [19] amounted to 0.621; in assay [20] it was 0.903.

For the sequence GCATATAGATAATACAAGGTGAAAGTCCGATTGT, the PBM binding z-score in assay [1] is 0.079; in assay [2], 0.0374; in [3], 0.245; in assay [4], 0.117; in assay [5], -0.118; in [6] it was 0.578. Besides, the PBM binding z-score in [7] came to 1.21; in assay [8], 0.513; in assay [9], 0.278; in [10], 0.522; in assay [11], 0.0768; in assay [12], 0.523. Besides, the PBM binding z-score in assay [13] was determined as 1.29; in assay [14], 0.755; in assay [15], 0.731; in assay [16], 0.197; in [17] it was 0.246; in assay [18], 0.795. In addition, the PBM binding z-score came to 0.194 in assay [19] and 0.165 in assay [20].

As to ATCTCAAGGTAAAGTTCAGTGAAAGATCGATAGA, the PBM binding z-score in assay [1] is 1.67; in [2], 2.17; in [3], 1.5; in [4] it was 1.42; in [5], 0.854; in assay [6], 2.22. Besides, the PBM binding z-score in assay [7] was 1.97; in [8], 3.4; in assay [9], 1.67; in [10] it was 2.73; in assay [11], 0.17; in assay [12], 1.36. Also, the PBM binding z-score stood at 1.42 in assay [13]; 1.27 in assay [14]; 1.71 in [15]; 2.26 in [16]; 2.1 in [17]; 1.78 in assay [18]. Besides, the results for the PBM binding z-score in assay [19] and in [20] were 1.65 and 2.97, respectively.
